Reference: the supplement of paper PMC10849652
About 7,900 targets were measured; listed, in parts, are those with a hit and a random draw of the rest. About 0.6% of all pairs of compound and target were hits.

What was measured:
Test in all cases: log2 fold change, soluble protein after heating vs DMSO (PISA); higher = thermal stabilisation; K562 cells, 10 uM, 30 min; active = over 0.2 and 3.5 SD of the protein, either way, in both replicates (recomputed)
erlotinib = compound: C#Cc1cccc(Nc2ncnc3cc(OCCOC)c(OCCOC)cc23)c1 [erlotinib]
Method in brief: (§1)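 K562 cells at 2×10^6 cells/mL were given 10 μM compound for 30 min. Aliquots then went through 3 min of heating across 48°C-58°C, were pooled, and were extracted in PBS with 0.5% NP-40 at 4°C, and the supernatant after 21,000xg for 90 min was quantified by TMTpro 16plex LC-MS/MS with channel sums equalised. Thermal stability relative to control samples, from duplicates, is given as log2 fold change.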

[1] = compound: C/C(=N\NC(=O)C1=CC(=CC=C1)S(=O)(=O)N2CCOCC2)/C3=C(C=CC(=C3)Cl)O
Method in brief: as §1

[2] = compound: C1=CC(=C(C=C1Cl)C2=NC3=NC=CN=C3C(=N2)NC4=CC=NC=C4)F
Method in brief: as §1

[3] = compound: C1=CC(=CC=C1C2=NC3=C(N2)C=C(C=C3)C(=O)N)OC4=CC=C(C=C4)Cl
Method in brief: as §1

[4] = compound: C1=CC2=C(C=CC(=C2)/C=C\3/C(=O)NC(=NCC4=CC=CS4)S3)N=C1
Method in brief: as §1

[5] = compound: C1=CC2=NC=CN=C2C=C1/C=C/3\C(=O)NC(=O)S3
Method in brief: as §1

[6] = compound: C1=CC=C(C=C1)C2=NC(=C(N2)C3=CC=NC=C3)C4=CC(=C(C=C4)Cl)O
Method in brief: as §1

[7] = compound: C1=CC=C2C(=C1)C3=NNC4=CC=CC(=C43)C2=O
Method in brief: as §1

[8] = compound: C1CCN(C1)C(=O)NC2=CC=CC(=C2)NC3=NC=C(C(=N3)NCCC4=CN=CN4)Br
Method in brief: as §1

[9] = compound: C1CN(CCC1(CC2=CC=C(C=C2)Cl)N)C3=NC=NC4=C3C=CN4
Method in brief: as §1

Measured: log2 fold change

PGGHG (UniProt Q32M88)
Sequence of UniProt Q32M88 (Q32M88 whole entry, looked up): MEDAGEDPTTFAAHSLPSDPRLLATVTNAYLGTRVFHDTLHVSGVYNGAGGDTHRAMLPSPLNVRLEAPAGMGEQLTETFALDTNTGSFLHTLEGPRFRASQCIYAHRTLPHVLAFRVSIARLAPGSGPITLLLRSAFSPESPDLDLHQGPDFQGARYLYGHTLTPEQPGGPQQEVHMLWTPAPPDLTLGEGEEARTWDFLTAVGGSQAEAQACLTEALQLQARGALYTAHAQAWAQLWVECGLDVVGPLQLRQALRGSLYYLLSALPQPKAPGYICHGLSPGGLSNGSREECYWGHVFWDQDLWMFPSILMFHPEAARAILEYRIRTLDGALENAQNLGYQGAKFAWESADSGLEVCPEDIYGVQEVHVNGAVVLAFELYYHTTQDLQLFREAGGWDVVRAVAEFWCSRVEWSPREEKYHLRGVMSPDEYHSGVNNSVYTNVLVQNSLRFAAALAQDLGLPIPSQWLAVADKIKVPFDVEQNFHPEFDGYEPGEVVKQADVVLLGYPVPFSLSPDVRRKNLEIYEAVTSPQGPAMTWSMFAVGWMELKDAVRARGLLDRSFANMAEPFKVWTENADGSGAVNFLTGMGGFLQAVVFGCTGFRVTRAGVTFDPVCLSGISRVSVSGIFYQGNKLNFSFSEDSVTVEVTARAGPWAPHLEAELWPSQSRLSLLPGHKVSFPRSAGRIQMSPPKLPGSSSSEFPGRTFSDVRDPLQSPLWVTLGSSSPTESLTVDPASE
active: [4] -0.44
inactive: erlotinib 0.059 | [1] 0.114 | [2] 0.024 | [3] 0.002 | [5] 0.048 | [6] -0.049 | [7] -0.248 | [8] -0.225 | [9] 0.119

PSMD1 (UniProt Q99460)
inactive: erlotinib -0.08 | [1] -0.074 | [2] 0.028 | [3] 0.021 | [4] -0.061 | [5] -0.018 | [6] 0.062 | [7] 0.034 | [8] 0.001 | [9] -0.025

PTRHD1 (UniProt Q6GMV3)
inactive: erlotinib -0.002 | [1] 0.005 | [3] 0.046 | [4] 0.134 | [5] 0.045 | [6] 0.121 | [7] -0.032 | [8] -0.017 | [9] -0.012
active: [2] 0.37

PPP2R5E (UniProt Q16537)
Sequence of UniProt Q16537 (Q16537 whole entry, looked up): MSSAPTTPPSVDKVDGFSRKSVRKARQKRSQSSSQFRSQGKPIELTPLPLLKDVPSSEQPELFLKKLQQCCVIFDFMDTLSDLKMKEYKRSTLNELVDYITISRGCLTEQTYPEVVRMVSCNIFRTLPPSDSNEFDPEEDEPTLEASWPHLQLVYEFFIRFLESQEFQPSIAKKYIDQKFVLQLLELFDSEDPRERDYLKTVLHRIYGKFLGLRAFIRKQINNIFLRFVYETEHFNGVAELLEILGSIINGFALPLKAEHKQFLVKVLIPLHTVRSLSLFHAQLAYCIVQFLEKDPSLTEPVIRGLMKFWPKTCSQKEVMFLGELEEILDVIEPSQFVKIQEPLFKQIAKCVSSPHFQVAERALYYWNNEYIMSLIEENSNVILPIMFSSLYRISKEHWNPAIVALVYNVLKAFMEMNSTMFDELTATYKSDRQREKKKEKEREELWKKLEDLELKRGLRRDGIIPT
inactive: erlotinib 0.017 | [1] 0.096 | [2] 0.005 | [3] -0.061 | [4] -0.007 | [5] 0 | [6] 0.075 | [7] 0.054 | [8] -0.013 | [9] 0.056

PPP6R1 (UniProt Q9UPN7)
Sequence of UniProt Q9UPN7 (Q9UPN7 whole entry, looked up): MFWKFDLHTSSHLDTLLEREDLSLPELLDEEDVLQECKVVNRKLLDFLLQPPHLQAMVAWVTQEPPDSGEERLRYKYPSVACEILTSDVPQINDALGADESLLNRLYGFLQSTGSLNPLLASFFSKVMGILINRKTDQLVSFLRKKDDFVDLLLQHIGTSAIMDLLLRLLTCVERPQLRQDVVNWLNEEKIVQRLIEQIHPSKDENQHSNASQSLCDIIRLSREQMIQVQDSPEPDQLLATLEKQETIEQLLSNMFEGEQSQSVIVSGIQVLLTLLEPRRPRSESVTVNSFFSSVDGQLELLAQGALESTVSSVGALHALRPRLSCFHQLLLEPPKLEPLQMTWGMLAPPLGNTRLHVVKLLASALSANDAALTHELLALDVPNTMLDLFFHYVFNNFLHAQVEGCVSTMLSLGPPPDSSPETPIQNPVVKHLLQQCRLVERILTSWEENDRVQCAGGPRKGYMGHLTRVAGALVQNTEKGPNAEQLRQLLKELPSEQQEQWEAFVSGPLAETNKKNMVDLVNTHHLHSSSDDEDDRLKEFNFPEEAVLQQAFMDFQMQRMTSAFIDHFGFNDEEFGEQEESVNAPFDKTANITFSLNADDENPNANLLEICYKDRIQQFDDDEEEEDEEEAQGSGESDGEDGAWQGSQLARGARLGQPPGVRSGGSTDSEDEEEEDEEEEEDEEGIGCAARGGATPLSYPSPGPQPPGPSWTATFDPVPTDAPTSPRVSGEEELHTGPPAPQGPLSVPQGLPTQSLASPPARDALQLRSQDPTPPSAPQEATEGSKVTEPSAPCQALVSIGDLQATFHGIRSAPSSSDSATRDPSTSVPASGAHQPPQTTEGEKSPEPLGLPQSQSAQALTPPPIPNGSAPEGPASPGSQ
inactive: erlotinib -0.022 | [1] -0.017 | [2] 0.013 | [3] -0.004 | [4] 0.025 | [5] 0.012 | [6] -0.022 | [7] -0.039 | [8] -0.014 | [9] 0.033

PSMC6 (UniProt P62333)
Sequence of UniProt P62333 (P62333 whole entry, looked up): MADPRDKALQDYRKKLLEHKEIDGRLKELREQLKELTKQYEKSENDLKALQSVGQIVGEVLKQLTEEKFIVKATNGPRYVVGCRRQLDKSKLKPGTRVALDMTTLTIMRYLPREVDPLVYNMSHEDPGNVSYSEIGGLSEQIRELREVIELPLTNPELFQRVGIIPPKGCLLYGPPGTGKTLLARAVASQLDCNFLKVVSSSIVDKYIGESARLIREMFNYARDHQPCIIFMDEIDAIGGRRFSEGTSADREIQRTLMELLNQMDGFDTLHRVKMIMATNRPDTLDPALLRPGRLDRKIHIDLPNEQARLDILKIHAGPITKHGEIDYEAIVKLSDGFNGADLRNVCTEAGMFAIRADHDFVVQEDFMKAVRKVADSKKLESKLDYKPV
inactive: erlotinib -0.06 | [1] -0.074 | [2] -0.006 | [3] 0.011 | [4] -0.031 | [5] -0.037 | [6] 0.015 | [7] 0.014 | [8] 0.034 | [9] -0.008

PSMC3 (UniProt P17980)
inactive: erlotinib -0.039 | [1] -0.107 | [2] -0.037 | [3] 0.008 | [4] -0.059 | [5] -0.025 | [6] -0.002 | [7] -0.001 | [8] 0.026 | [9] -0.004

PTPN23 (UniProt Q9H3S7)
inactive: erlotinib 0.092 | [1] 0.158 | [2] -0.007 | [3] -0.048 | [4] 0.041 | [5] 0.018 | [6] 0 | [7] 0.006 | [8] -0.048 | [9] -0.029

PDCD6IP (UniProt Q8WUM4)
inactive: erlotinib 0.162 | [1] 0.167 | [2] 0.045 | [3] -0.044 | [4] 0.122 | [5] 0.014 | [6] 0.031 | [7] 0.043 | [8] -0.095 | [9] -0.122

PPP1R12A (UniProt O14974)
active: [9] -0.485
inactive: erlotinib 0.004 | [1] 0.044 | [2] 0.023 | [3] 0.023 | [4] -0.188 | [5] 0 | [6] 0.035 | [7] -0.067 | [8] -0.074

PCBP2 isoform 3 (UniProt Q15366)
Sequence of UniProt Q15366 (Q15366 whole entry, looked up): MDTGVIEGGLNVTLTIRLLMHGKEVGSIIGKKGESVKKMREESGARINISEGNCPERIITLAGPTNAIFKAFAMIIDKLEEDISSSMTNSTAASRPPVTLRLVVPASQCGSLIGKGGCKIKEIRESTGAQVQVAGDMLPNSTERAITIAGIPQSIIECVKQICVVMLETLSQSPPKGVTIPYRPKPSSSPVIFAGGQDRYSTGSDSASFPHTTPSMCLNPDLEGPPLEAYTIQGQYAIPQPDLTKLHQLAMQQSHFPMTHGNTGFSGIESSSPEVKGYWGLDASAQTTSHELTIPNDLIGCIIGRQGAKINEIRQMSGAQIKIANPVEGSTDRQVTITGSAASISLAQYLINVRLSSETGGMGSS
inactive: erlotinib -0.01 | [1] 0.087 | [2] 0.038 | [3] -0.039 | [4] 0.019 | [5] 0.025 | [6] 0.063 | [7] 0.017 | [8] -0.039 | [9] 0.01

PLD3 (UniProt Q8IV08)
inactive: erlotinib -0.012 | [1] 0.029 | [2] 0.054 | [3] 0.023 | [4] 0.04 | [5] 0.024 | [6] -0.061 | [7] 0.006 | [8] 0.001 | [9] 0.048

PRCP (UniProt P42785)
inactive: erlotinib -0.028 | [1] 0.013 | [2] 0.049 | [3] -0.025 | [4] -0.052 | [5] 0.014 | [6] -0.019 | [7] -0.001 | [8] 0.038 | [9] 0.052

PMPCB (UniProt O75439)
Sequence of UniProt O75439 (O75439 whole entry, looked up): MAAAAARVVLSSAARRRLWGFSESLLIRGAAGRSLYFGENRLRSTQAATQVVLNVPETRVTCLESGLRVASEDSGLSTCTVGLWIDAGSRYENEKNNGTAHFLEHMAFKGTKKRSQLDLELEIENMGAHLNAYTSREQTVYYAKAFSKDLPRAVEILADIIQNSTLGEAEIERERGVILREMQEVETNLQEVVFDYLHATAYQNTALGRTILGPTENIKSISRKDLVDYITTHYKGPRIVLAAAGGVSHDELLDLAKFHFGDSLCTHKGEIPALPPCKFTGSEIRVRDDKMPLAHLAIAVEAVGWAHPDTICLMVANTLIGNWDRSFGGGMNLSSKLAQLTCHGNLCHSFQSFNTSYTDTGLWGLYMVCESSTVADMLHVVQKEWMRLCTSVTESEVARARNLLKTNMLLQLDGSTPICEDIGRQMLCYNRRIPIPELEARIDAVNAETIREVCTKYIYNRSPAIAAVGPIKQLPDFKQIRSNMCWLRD
inactive: erlotinib -0.022 | [1] 0 | [2] 0.031 | [3] 0.024 | [4] 0.019 | [5] 0.007 | [6] 0.023 | [7] 0.078 | [8] -0.014 | [9] 0.046

PPP2R5C isoform 4 (UniProt Q13362)
Sequence of UniProt Q13362 (Q13362 whole entry, looked up): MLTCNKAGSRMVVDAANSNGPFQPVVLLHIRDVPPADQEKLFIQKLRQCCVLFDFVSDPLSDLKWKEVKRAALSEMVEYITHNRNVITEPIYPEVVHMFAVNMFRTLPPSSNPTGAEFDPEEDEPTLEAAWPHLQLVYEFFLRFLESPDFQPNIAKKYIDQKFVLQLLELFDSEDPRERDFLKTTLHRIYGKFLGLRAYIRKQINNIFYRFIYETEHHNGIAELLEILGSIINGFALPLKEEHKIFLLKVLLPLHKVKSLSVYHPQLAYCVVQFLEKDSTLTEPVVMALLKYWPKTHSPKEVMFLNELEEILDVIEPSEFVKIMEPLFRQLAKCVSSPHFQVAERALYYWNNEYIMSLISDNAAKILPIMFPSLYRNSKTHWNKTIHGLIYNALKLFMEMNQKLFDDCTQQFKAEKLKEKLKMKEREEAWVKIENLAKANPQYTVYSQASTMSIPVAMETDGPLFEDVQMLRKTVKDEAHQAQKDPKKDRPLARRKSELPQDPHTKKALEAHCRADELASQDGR
inactive: erlotinib 0.036 | [1] -0.022 | [2] 0.218 | [3] -0.025 | [4] -0.039 | [5] -0.004 | [6] -0.029 | [7] -0.015 | [8] 0 | [9] 0.019

PRIM2 (UniProt P49643)
inactive: erlotinib 0.004 | [1] 0.038 | [2] 0.018 | [3] 0.015 | [4] 0.061 | [5] 0.009 | [6] 0.035 | [7] 0.035 | [8] -0.023 | [9] -0.071

POLR2D (UniProt O15514)
inactive: erlotinib -0.153 | [1] -0.048 | [2] 0.138 | [3] 0.204 | [4] 0.06 | [5] 0.087 | [6] -0.049 | [7] -0.011 | [8] 0.058 | [9] 0.064

PMPCA (UniProt Q10713)
inactive: erlotinib -0.014 | [1] 0.005 | [2] 0.064 | [3] 0.016 | [4] 0.03 | [5] -0.014 | [6] 0.07 | [7] 0.065 | [8] -0.026 | [9] 0.011

PXK (UniProt Q7Z7A4)
inactive: erlotinib 0.062 | [1] 0.019 | [2] -0.006 | [3] 0.022 | [4] 0.074 | [5] 0.018 | [7] 0.019 | [8] 0.014 | [9] 0.004
active: [6] 0.251

PPOX (UniProt P50336)
Sequence of UniProt P50336 (P50336 whole entry, looked up): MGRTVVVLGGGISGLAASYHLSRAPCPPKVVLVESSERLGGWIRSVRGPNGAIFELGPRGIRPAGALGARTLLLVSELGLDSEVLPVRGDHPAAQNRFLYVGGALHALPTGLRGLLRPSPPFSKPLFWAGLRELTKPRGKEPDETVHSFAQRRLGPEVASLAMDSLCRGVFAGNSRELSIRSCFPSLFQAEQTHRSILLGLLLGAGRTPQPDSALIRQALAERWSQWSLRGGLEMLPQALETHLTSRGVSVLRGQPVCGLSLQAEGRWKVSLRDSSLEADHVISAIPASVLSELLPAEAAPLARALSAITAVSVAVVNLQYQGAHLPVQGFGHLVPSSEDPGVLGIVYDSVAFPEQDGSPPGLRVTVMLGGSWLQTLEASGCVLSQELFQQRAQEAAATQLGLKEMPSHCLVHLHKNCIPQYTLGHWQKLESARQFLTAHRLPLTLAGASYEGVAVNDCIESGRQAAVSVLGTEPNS
inactive: erlotinib 0.112 | [1] 0.415 | [2] 0.156 | [3] 0.416 | [4] 0.039 | [5] -0.004 | [6] 0.095 | [7] 0.013 | [8] 0.051 | [9] -0.011

PPP2R5C isoform 5 (UniProt Q13362)
inactive: erlotinib 0.028 | [1] 0.021 | [2] 0.015 | [3] -0.014 | [4] 0.009 | [5] -0.036 | [6] 0.004 | [7] 0.047 | [8] -0.018 | [9] -0.002

PSMA3 (UniProt P25788)
Sequence of UniProt P25788 (P25788 whole entry, looked up): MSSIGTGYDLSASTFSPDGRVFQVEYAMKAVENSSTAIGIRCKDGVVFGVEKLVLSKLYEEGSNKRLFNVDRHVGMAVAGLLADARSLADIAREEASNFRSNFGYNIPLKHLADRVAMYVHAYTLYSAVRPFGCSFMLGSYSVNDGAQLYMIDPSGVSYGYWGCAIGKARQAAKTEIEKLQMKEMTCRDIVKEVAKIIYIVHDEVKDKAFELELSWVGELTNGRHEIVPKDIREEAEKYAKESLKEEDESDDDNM
inactive: erlotinib -0.052 | [1] -0.075 | [2] 0.016 | [3] 0.028 | [4] -0.073 | [5] -0.025 | [6] -0.023 | [7] 0.002 | [8] -0.008 | [9] 0.044

PGM3 isoform 4 (UniProt O95394)
inactive: erlotinib 0.001 | [1] 0.094 | [2] 0.045 | [3] 0.103 | [4] 0.092 | [5] 0.001 | [6] 0.042 | [7] 0.064 | [8] -0.005 | [9] -0.053

PSMD8 (UniProt P48556)
inactive: erlotinib -0.045 | [1] -0.096 | [2] -0.046 | [3] 0.023 | [4] -0.027 | [5] -0.031 | [6] 0.036 | [7] 0.039 | [8] 0.055 | [9] -0.031

PATL1 (UniProt Q86TB9)
inactive: erlotinib 0.044 | [1] 0.13 | [2] -0.021 | [3] 0.048 | [4] 0.01 | [5] -0.233 | [6] -0.075 | [7] 0.029 | [8] -0.071 | [9] -0.052

PTPA (UniProt Q15257)
inactive: erlotinib 0.022 | [1] 0.034 | [2] 0.069 | [3] 0.127 | [4] -0.01 | [5] 0.01 | [6] 0.022 | [7] 0.029 | [8] -0.037 | [9] -0.013

PDCD2L (UniProt Q9BRP1)
inactive: erlotinib -0.051 | [1] 0.226 | [2] 0.128 | [3] 0.03 | [4] 0.006 | [5] -0.03 | [6] -0.078 | [7] -0.001 | [8] -0.071 | [9] -0.036

PDE12 (UniProt Q6L8Q7)
inactive: erlotinib -0.023 | [1] 0.018 | [2] 0.052 | [3] 0.027 | [4] 0.001 | [5] -0.008 | [6] -0.015 | [7] 0.054 | [8] -0.04 | [9] 0.026

PISD (UniProt Q9UG56)
Sequence of UniProt Q9UG56 (Q9UG56 whole entry, looked up): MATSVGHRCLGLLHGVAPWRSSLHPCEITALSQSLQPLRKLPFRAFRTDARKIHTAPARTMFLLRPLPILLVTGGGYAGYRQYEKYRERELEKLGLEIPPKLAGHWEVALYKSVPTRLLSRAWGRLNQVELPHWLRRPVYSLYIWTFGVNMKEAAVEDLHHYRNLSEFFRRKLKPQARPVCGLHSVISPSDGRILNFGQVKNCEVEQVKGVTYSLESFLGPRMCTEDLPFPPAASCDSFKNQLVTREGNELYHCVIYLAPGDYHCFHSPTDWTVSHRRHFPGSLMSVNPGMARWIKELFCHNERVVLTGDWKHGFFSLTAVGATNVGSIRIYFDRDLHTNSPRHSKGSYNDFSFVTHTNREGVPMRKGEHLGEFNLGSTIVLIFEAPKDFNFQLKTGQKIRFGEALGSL
inactive: erlotinib -0.021 | [1] -0.055 | [2] 0.026 | [3] 0.089 | [4] 0.034 | [5] 0.023 | [6] 0.02 | [7] 0.058 | [8] 0.009 | [9] -0.004

PARG (UniProt Q86W56)
inactive: erlotinib 0.063 | [1] 0.067 | [2] 0.034 | [3] -0.015 | [4] 0.063 | [5] 0.059 | [6] 0.043 | [7] 0.063 | [8] -0.079 | [9] -0.071

PHKA2 (UniProt P46019)
inactive: erlotinib -0.077 | [1] 0.029 | [2] 0.041 | [3] -0.008 | [4] -0.011 | [5] 0.041 | [6] -0.028 | [7] -0.026 | [8] 0.004 | [9] 0.004

PELP1 (UniProt Q8IZL8)
inactive: erlotinib 0.082 | [1] 0.044 | [2] -0.035 | [3] 0.008 | [4] -0.032 | [5] -0.008 | [6] 0.007 | [7] -0.053 | [8] -0.041 | [9] 0.08
